Shown are actives, neighbours in structure and some others; about 19% of the full set was active somewhere.
Pf growth 96h – inhibits malaria parasite growth, 96 h | P. falciparum luciferase reporter growth, 96 h | Potency, µM (doses to about 28.7 µM), for the others: at the highest dose activity change, negative = inhibition, most hits filed as inhibitors | hit rate 6.9% among 320,000; further: potency means the concentration at half of the fitted maximal effect; on the % scale 0 is the no-effect control and ±100 the full control effect
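P. falciparum expressing integrated firefly luciferase grown in erythrocytes (2% hematocrit, 0.05% parasitemia final) with compounds for 96 hours at 37 C, 5% CO2. Growth inhibition read as loss of luminescence after adding luciferase detection reagent.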
Lassa entry inh – inhibitors of Lassa virus binding or cell entry; AID 540256; hit rate 1.2% among 300,000; Potency, µM (top dose mostly 37.9 µM), for the others: at the top dose activity change, negative = inhibition, usual class: inhibitors; Lassa virus pseudotype entry inhibition, cell reporter; calls by dose curve; tested in HEK293 cells; further: potency means the concentration at half of the fitted maximal effect; on the % scale 0 is the no-effect control and ±100 the full control effect; nearly all actives have a fitted effect of over 50% in size
MARV entry inh – blocks Marburg virus binding to or entry into cells; Potency, µM (titrated, usually from 37.8 µM), for inactives: at the highest dose activity change, negative = inhibition, hits mostly inhibitors; AID 540276; Marburg virus pseudotyped entry inhibition, cell reporter; hit rate 1.8% among 300,000; calls by dose curve; tested in HEK293 cells; further: potency means the concentration at half of the fitted maximal effect; on the % scale 0 is the no-effect control and ±100 the full control effect
Pf growth 48h – P. falciparum growth inhibition at 48 hours (one generation) | P. falciparum luciferase growth in erythrocytes, 48 h | Potency, µM (top dose mostly 28.7 µM), for inactives: at the highest dose activity change, negative = inhibition, actives largely listed as inhibitors | hit rate 5.9% among 310,000 | AID 504832; further: potency means the concentration at half of the fitted maximal effect; on the % scale 0 is the no-effect control and ±100 the full control effect
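A one-generation exposure of luciferase-tagged malaria parasites in RPMI 1640/Albumax erythrocyte culture, 37 C and 5% CO2. Inhibition is inferred from decreased luminescence after adding detection reagent.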
Shiga inhibitor – inhibitors of Shiga toxin in Vero cells; inhibition, % at 38.7 µM; hit rate 9.2% among 290,000; Vero cells, Shiga toxin protein synthesis inhibition reporter; in the data active means inhibition mostly above about 28%, no sharp cut-off; inactive means mostly below about 43%; further: 0% is about no effect
CHX counter – counter-screen for Shiga toxin inhibitors: cycloheximide protein synthesis inhibition. cell reporter, cycloheximide protein synthesis inhibition counterscreen. max response, %. hit rate 12% among 300,000. AID 2314; in the data active means max response mostly above about 13%, no sharp cut-off; inactive means mostly below about 14%; further: read at 38.3 µM for the half of the compounds with a filed dose; 0% is about no effect
The depositor's hits bear a star; i = inactive; ? = inconclusive; · = no result given; [ ] = remark or other dose. Unless noted, the call rests on the fitted dose curve; in most records, active means well fitted inhibition curve with a large enough effect; inconclusive means small, poorly fitted or top-dose-only effect, or another doubt; inactive means no such curve, though single readings can be large or run the other way.

SMILES | Pf growth 96h | Lassa entry inh | MARV entry inh | Pf growth 48h | Shiga inhibitor | CHX counter
CC(=O)N(c1nnc(-c2cccc(C)c2)s1)C1CCCC1 | 8% | -14%[46.1 µM] | ? | 126% | · | 40*
S=C1NC(c2ccccc2)=CC(c2ccccc2)N1 (stereo unspecified) | ? | -19% | 10%[46.1 µM] | 10µM* | -7 | 5
CN1CCN(S(=O)(=O)c2ccc(N(C)Cc3ccc(C(F)(F)F)cc3)c([N+](=O)[O-])c2)CC1 | ? | ? | 10µM* | 10µM* | · | ·
COC(=O)c1ccc(CSc2ncn[nH]2)o1 | ? | 9% | 4% | -15% | -5 | -8
COc1cc(C(=O)NS(=O)(=O)c2ccccc2C)ccc1Cc1cn(C)c2ccc(NC(=O)OC3CCCC3)cc12 | ? | · | · | ? | 3 | -2
O=C(CSc1nc2ccccc2o1)Nc1nc(-c2ccccc2)cs1 | 328% | 16% | 47% | 231% | 111* | 72*
Fc1ccc(/C=N/Nc2ccccn2)cc1 | 142% | ? | ? | 130% | 68* | 62*
O=[N+]([O-])c1cc(S(=O)(=O)N2CCCC2)ccc1NCCCN1CCOCC1 | ? | 3% | 1%[46.1 µM] | -11% | 2 | 7
O=C(Nc1ccc(F)cc1)c1ccccc1NC(=O)C1CC=CCC1C(=O)O (stereo unspecified) | ? | 11%[46.1 µM] | ? | 7% | 29 | 25
COc1ccc(-c2[nH]c3ccccc3c2SCCNC(=O)c2cc3ccccc3oc2=O)cc1 | 9.3µM* | -4% | 25% | -19% | -12 | -2
CS(=O)(=O)N(CC(=O)Nc1ccc2c(c1)OCCO2)c1ccc2c(c1)OCO2 | · | 14% | ? | 21% | 15 | 10*
Cc1c(Cl)cccc1NC(=O)Nc1cc(C(C)(C)C)on1 | ? | · | · | 10µM* | 26 | 6
CCN(C(=O)Cc1cccs1)c1nnc(-c2cc(OC)c(OC)c(OC)c2)s1 | -17% | ? | -10%[46.1 µM] | 5.2µM* | -4 | -1
CCOC(=O)CC(=O)CSc1ncnc2c1cnn2-c1ccccc1 | 4% | -11% | -14% | 4% | 81* | 58*
CN(C)CCCN(C(=O)c1ccc(S(=O)(=O)N(C)C)cc1)c1nc2cc3c(cc2s1)OCO3 | 18% | -7%[46.1 µM] | ? | ? | 14 | 8
Cc1ccccc1OCCCC(=O)NC1CCCCC1 | 0% | 15% | 2% | 33% | · | 13*
Cc1cccc(NC(=O)Cn2c(=O)n(C)c3ccccc32)c1 | -6% | 3% | -5% | 34% | 16 | -1
Cc1ccc(-c2nnc(NCc3ccccc3)c3ccccc23)cc1 | ? | -10% | 17% | ? | 21 | 1
O=C(Nc1ccccc1)Nc1ccc2ocnc2c1 | 420% | ? | -10%[46.1 µM] | i | 67* | 42*
Nn1cnnc1SCC(=O)N(C1CCCCC1)C1CCCCC1 | 37% | 2% | ? | -1% | 2 | -6
CC(C)Cc1nc(N2CCN(C(=O)C(C)C)CC2)c(C#N)c2c1CCC2 | ? | ? | ? | 151% | 48 | 54*
COc1ccc2oc(C(=O)OCC(=O)Nc3ccccc3OC)c(C)c2c1 | 54% | ? | -13% | 2% | · | ·
CCOC(=O)CNC(=O)CSc1ncnc2c1cnn2-c1ccccc1 | -3% | ? | -21% | 13% | -6 | 9
CCC1CCCCN1CCNC(=O)CCS(=O)(=O)c1ccc(Br)cc1 (stereo unspecified) | 3.3µM* | 4% | -26% | ? | -5 | 1
O=C(CSc1ncnc2c1oc1ccccc12)N1CCN(c2ccccc2)CC1 | · | 6% | 1% | · | · | ·
SMILES | Pf growth 96h | Lassa entry inh | MARV entry inh | Pf growth 48h | Shiga inhibitor | CHX counter
O=C(Cc1ccccc1)N/N=C/c1ccc(OCC(=O)Nc2ccccc2)cc1 | ? | 3% | 2%[46.1 µM] | ? | 30 | 9
CCc1ccc2oc(-c3cc(N)cc(C)c3O)nc2c1 | 29% | ? | ? | 193% | 80* | 36*
O=C(CCc1nnc(CCCc2ccccc2)o1)NCCc1ccccc1 | 59% | 10% | ? | -2% | 43* | 22*
C/C(=N\NC(=O)c1cc2c(s1)CCC(C)C2)c1ccncc1 (stereo unspecified) | 9.3µM* | 2% | ? | -24% | 17 | 7
O=c1c(C(c2ccc(O)cc2)c2c(O)nc3n(c2=O)CCCS3)c(O)nc2n1CCCS2 | ? | 12% | 12% | 2.9µM* | -10 | -4
O=C(Nc1ccc(N2CCOCC2)c([N+](=O)[O-])c1)c1ccco1 | -22% | ? | 17%[46.1 µM] | 20% | 70* | 20*
CCCC(=O)Nc1nc(-c2ccc3c(c2)OCCO3)cs1 | 97% | · | · | 75% | 93* | 40*
COc1cc(/C=N/NC(=O)c2cccnc2)ccc1OCC(=O)Nc1c(C)cc(C)cc1C | 1% | 4% | -15% | -11% | -5 | -6
COc1ccc(C(=O)Nc2ccc(NC(=O)c3ccccn3)cn2)cc1 | -3% | ? | -2%[46.1 µM] | 21% | 78* | 11
CCOC(=O)c1c(-c2ccccc2)csc1NC(=O)c1cc(=O)c2ccc(C)cc2o1 | · | 12%[46.1 µM] | -19%[46.1 µM] | · | · | ·
O=S(=O)(NCCc1ccccc1)c1ccc(Br)cc1 | 13µM* | 3%[46.1 µM] | 12%[46.1 µM] | -6% | 11 | 10
COc1ccc(NC(=O)Nc2ccc3oc(C)nc3c2)cc1 | ? | 16% | 21%[46.1 µM] | 87% | 67* | 30*
COc1ccccc1NC(=O)Nc1cccc(C)n1 | 78% | · | · | -17% | 24 | 8
Cc1ccccc1OCc1nc2ccccc2c(=O)n1/N=C/c1c[nH]c2ccccc12 | ? | ? | -6% | -70% | 36 | -2
O=C(Nc1ccc(F)c(Cl)c1)c1ccccc1 | 157% | · | · | 123% | · | ·
N#CCc1c(C#N)c(N)nc(Nc2ccccc2)c1C#N | -9% | · | · | -11% | 3 | -1
O=C(Nc1cc(Sc2ccccn2)cc([N+](=O)[O-])c1)c1cccc(Cl)c1 | 20% | -9% | ? | 9.3µM* | 8 | 9
O=C(CN1C(=O)c2ccccc2S1(=O)=O)NC1CCCC1 | 73% | 20% | 10% | 21% | 10 | 2
Clc1ccc(-c2nnc(NCc3ccccc3)c3ccccc23)cc1 | ? | ? | ? | ? | 12 | 2
c1ccc(C2=Nc3ccccc3OC2)cc1 | ? | -2% | 5% | · | 43 | 21*
CCOC(=O)C1CCCN(C(=O)c2cc(COc3ccc(C)nc3)on2)C1 (stereo unspecified) | -8% | -26% | -14% | 11% | 73* | 51*
N#Cc1ccc2c(c1)C[C@]1(c3ccsc3)Oc3c(c(=O)oc4ccc(F)cc34)C2O1 | 73%[5.75 µM] | · | · | 1.5µM* | i | -4
O=C(O)CN1C(=O)/C(=C\c2cc(Br)ccc2OCc2ccc(Cl)cc2)SC1=S | 10µM* | · | · | 19% | 37 | 7
COc1ccc(NC(=O)c2ccc3c(c2)C(=O)N(CC2CCCO2)C3=O)cc1O (stereo unspecified) | 4% | -6% | 2% | -3% | 3 | 11
CCNC(=S)NNC(=O)c1cc(-c2cccc(OC)c2)nc2ccccc12 | -27% | ? | ? | -5% | 43 | 71*
O=C(Nc1ccccc1Cl)OC1CCCCC1 | 50% | 15% | -3%[46.1 µM] | 37% | 100* | 22
